The record followed here is PubChem BioAssay AID1053197 (The Scripps Research Institute Molecular Screening Center, 2014).

In general, inhibition refers to the drop in the measured response relative to a control, in per cent.

SMILES strings stand for the structures. “And” between values parts separate entries of the source, which are not always exact repeats. Equal entries are not always repeated. The campaign covered roughly 370,000 compounds. About 2,600 (0.7%) were called active.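 Rule for the calls: active = inhibition above a cutoff: mean of compounds within the control limits plus 3 SD of those (cut at about 17% in these data); inactive = the rest.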 This excerpt belongs to a sample that is enriched for actives.

In the assay the target is Sialate O-acetylesterase (Homo sapiens) (UniProt Q9HAT2). Description: human SIAE inhibitors, primary screen, biochemical, fluorescence polarization, FP-Rh probe, 1536-well HTS (AID 1053197).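 Note: 0% = plate median of compound wells and 100% = probe without SIAE protein.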 The following applies: SIAE FP-Rh probe binding, at 9.66 µM, hits give high values.
Chain of Sialate O-acetylesterase (Homo sapiens) (Q9HAT2 whole entry, looked up): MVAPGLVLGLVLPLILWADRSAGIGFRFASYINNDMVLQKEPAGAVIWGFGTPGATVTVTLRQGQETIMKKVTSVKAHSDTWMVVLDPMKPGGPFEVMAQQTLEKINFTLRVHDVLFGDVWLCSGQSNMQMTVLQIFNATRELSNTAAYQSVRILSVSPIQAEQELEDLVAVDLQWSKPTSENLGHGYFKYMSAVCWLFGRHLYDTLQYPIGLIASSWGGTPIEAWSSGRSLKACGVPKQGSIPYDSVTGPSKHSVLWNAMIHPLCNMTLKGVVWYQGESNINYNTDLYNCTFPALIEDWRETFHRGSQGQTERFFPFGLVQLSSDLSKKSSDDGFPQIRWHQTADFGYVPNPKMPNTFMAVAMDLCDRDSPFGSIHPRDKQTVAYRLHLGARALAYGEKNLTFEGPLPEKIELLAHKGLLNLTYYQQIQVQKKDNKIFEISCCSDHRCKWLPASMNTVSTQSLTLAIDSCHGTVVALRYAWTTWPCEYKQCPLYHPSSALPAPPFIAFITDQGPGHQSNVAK
`Cc1cc(C=C2C(=O)NC(=O)NC2=O)c(C)n1-c1ccncc1`: the inhibition was 17.8% (active).

Turning to `Cc1ccnc(-n2c(C)cc(/C=C3\C(=O)NC(=S)N(C)C3=O)c2C)c1`, the inhibition is 0.93% (inactive).

For the compound `O=c1[nH]c(=S)n(C2CC2)c(O)c1/C=N/N1CCOCC1`, the inhibition was -9.2% (inactive).

Take `Cc1cccc(-n2c(O)c(/C=N/N3CCOCC3)c(=O)[nH]c2=S)c1`: the inhibition is 1.16% (inactive).

With `Nc1ccc(C(=O)N/N=C2/CN3CCC2CC3)cc1`, the inhibition is 21.4% (active).

With `CCOC(=O)C1(CCc2ccccc2)CCN(Cc2ccco2)CC1`, the inhibition is 2.93% (inactive).

As to `CC(C)c1ccc(-n2c(O)c(/C=N/N3CCOCC3)c(=O)[nH]c2=S)cc1`, the inhibition is 24.9% (active).

For `CCN(CC)C(=O)c1ccc(NC(=O)c2sccc2-c2ccccc2)cc1`, the inhibition was -4.91% (inactive).

On to `CN(C)C(=O)Oc1cc(OC(=O)N(C)C)cc(C(O)CNC(C)(C)C)c1` (stereo not given), for which the inhibition is -1.59% (inactive) and 2.18% (inactive).

On to `c1cc2c(c(NC3=NCCCS3)c1)CCCC2`, for which the inhibition is 2.24% (inactive).

Consider `COC(=O)COc1cc(C)cc2oc(=O)c3c(c12)CCCC3`, for which the inhibition was -2.75% (inactive).

Consider `O=S(=O)(c1ccccc1)N1CCC2CCNC2C1` (stereo not given), for which the inhibition is -2.28% (inactive).

Turning to `CO[C@H]([C@H](C)/C=C/N(C)C=O)[C@@H](C)C(=O)CC[C@H](C)[C@H](O)[C@H](C)[C@H]1OC(=O)/C=C/C(C)=C/[C@H](O)[C@H](OC)C[C@@H]2C=CC[C@@H](C[C@H](OC)[C@@]3(CO3)[C@@H](OC)C[C@@H](OC)[C@@H]1C)O2`, the inhibition is 9.94% (inactive).

Take `Cc1cc(C(=O)OCC(=O)Nc2c(F)cccc2F)c(C)n1C1CC1`: the inhibition was -0.24% (inactive).

Take `COC(=O)C1=C(c2ccc(F)cc2OCc2ccccc2)C[C@@H]2CC[C@H]1N2C(=O)NCc1ccc2[nH]ccc2c1`: the inhibition is -4.35% (inactive).
